High-throughput results as filed in PubChem.
In the library only some 8% were active in any assay of this set; here they are far more common.
HT1080NT lethal: kills 2HG-producing HT-1080-NT fibrosarcoma cells; HT-1080-NT fibrosarcoma viability, CellTiter-Glo ATP luminescence, 48 h; Potency, µM (top dose mostly 46.1 µM), inactives show top-dose activity, negative = less viability, actives largely listed as cytotoxic; actives 1.6% (n = 360,000);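 also: NT is the 2HG producing partner of a matched IDH1 knockdown line; 0% = DMSO-treated cells and -100% = media-only wells without cells; nearly all actives have a fitted effect of over 55% in size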
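Read-out is CellTiter-Glo luminescence after 10 minutes at room temperature, following 48 hours' compound treatment of HT-1080-NT cells (750 cells/well, RPMI, 5% FBS, 37 degrees C).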
KB-V1 cytotox: KB-V1 MDR subline cytotoxicity. KB-V1 MDR cells viability, CellTiter-Glo, 72 h. actives 3.4% (n = 400,000). Potency, µM (top dose mostly 46.1 µM), most hits filed as cytotoxic; also: % is scaled to controls: 0 for no effect and ±100 for the full control effect; nearly all actives have a fitted effect of over 60% in size
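Cells of the MDR subline KB-V1 are plated, dosed with compound at multiple concentrations, and incubated 72 h at 37 degrees C; CellTiter-Glo is then added and luminescence read after 10 min.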
SW480 rerep: DNA re-replication induction in SW480 cells | AID 624297 | SW480 DNA re-replication, Hoechst DNA content imaging, 48 h | Potency, µM (doses to about 46.1 µM), without a hit: at the highest dose re-replication activation, usual class: activators | actives 1.8% (n = 340,000); also: % of control where 0% means no effect; nearly all actives have a fitted effect of over 55% in size
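Image-based read-out: total Hoechst fluorescence of nuclei (405 nm excitation, 500-530 nm emission), with hits raising the fraction of high-intensity nuclei. SW480 colon cells incubated 48 hr with compounds at 37 C.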
HT1080 IDH1KD tx: kills HT-1080 cells with IDH1 knockdown. HT-1080 IDH1 knockdown viability, ATP luminescence, 48 h. Potency, µM (doses to about 46.1 µM), inactives show at the highest dose activity, negative = toxicity, hits mostly cytotoxic. actives 2% (n = 360,000);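 also: 0% = DMSO wells and -100% = cell-free medium wells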
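Luminescent ATP read-out (CellTiter-Glo, 10 min at room temperature) after 48 h compound exposure at 37 °C gave viability of IDH1-knockdown HT-1080 cells. Activity was normalised to DMSO and cell-free wells, then fitted as concentration-response curves.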
MCF10A rereplic: inducers of DNA re-replication in MCF 10A breast cells. actives 2.9% (n = 350,000). Potency, µM (highest dose often 46.1 µM), for the others: at the top dose activity, positive = re-replication, hits mostly activators. MCF 10A DNA re-replication, Hoechst nuclear intensity, 48 h. AID 624296; also: % of control where 0% means no effect; nearly all actives have a fitted effect of over 50% in size
KB-3-1 cytotox: KB-3-1 parental cell cytotoxicity | KB-3-1 viability, CellTiter-Glo ATP luminescence, 72 h | actives 1.4% (n = 400,000) | Potency, µM (highest dose often 46.1 µM), usual class: cytotoxic; also: % is scaled to controls: 0 for no effect and ±100 for the full control effect; nearly all actives have a fitted effect of over 60% in size
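KB-3-1 parental drug-naive adenocarcinoma cells in DMEM/10% FBS, incubated 72 h at 37 C with pin-transferred compounds across a concentration series. Viability by CellTiter-Glo luminescence; concentration-response curves fitted after normalization.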
The depositor's hits bear a star; i = inactive; ? = inconclusive; nt = no result given; ! = a repeat was not active; [ ] = another dose, or the depositor's remark. Calls follow the shape of the dose curve; as a rule, active = well fitted curve in the direction sought with a large enough effect; inconclusive = small, poorly fitted or top-dose-only effect, or another doubt; inactive = no such curve, though single readings can be large; an effect the other way counts as inactive or inconclusive. Potency is read from the fitted curve at half-maximal effect.

SMILES | HT1080NT lethal | KB-V1 cytotox | SW480 rerep | HT1080 IDH1KD tx | MCF10A rereplic | KB-3-1 cytotox
Nc1c(C(=O)Nc2ccc3c(c2)OCCO3)nnn1Cc1ccc(Br)cc1 | -11% | i | 5% | -12% | -1% | i
Cc1ccccc1OCC(=O)NCCCNC(=O)c1cccnc1 | -7% | i | 5% | -19% | -1% | i
CC1=NN(c2ccc(C)c(C)c2)C(=O)/C1=C\C=C\c1ccc([N+](=O)[O-])o1 | ? | i | -16% | 16µM* | 0% | ?
Cc1ccc(C(=O)NCC(=O)OCc2cc(=O)n3nc(C4CC4)sc3n2)cc1 | nt | i | nt | nt | nt | i
CC(C)(C)NC(=O)c1ccnc(C(C)(C)C)c1 | -4% | i | -16% | 2% | -2% | i
Cn1c(=S)oc2ccccc21 | 15% | i | -1% | 10% | ? | i
Cc1ccc(C(=O)OCC(=O)N2CCOCC2)cc1 | 6% | i | -8% | 6% | 4% | i
CN(CC(=O)Nc1ccc(Cl)c(C(F)(F)F)c1)C(=O)c1cccc2cccnc12 | 0% | 18µM* | -5% | -4% | -7% | i
O=C(NN1CCCCC1)c1ccccc1 | 16% | i | 1% | 11% | 0% | i
O=[N+]([O-])c1ccc(O)c(/C=N\N=C2c3ccccc3-c3ccccc32)c1 | -17% | 13µM* | ? | -7% | ? | 8.2µM*
c1c2c(cc3sc(N4CCOCC4)nc13)OCCO2 | -25% | 21µM* | -4% | ? | 1% | ?
COc1cc2nc(N3CCCCC3)nc(NC3CCN(C)CC3)c2cc1OC | 20µM* | nt | nt | 11µM* | nt | nt
CN(C)CCCNC(=S)NCCNc1nc2cc3c(cc2cc1C#N)OCO3 | -1% | i | 15µM* | -4% | 21µM* | i
O=C(Oc1ccccc1/C=C\C(=O)c1cc2ccccc2o1)c1ccccc1 | ? | i | ? | ? | ? | i
CCOC(=O)C1(Cc2ccc(OC)cc2)CCN(C(=O)c2cc(C)nn2C)CC1 | ? | i | ? | 15µM* | -5% | ?
CCC(C)(C)C1CCC(NC(=O)c2ccc(S(=O)(=O)N3CCOCC3)cc2)CC1 (centres undefined) | 1%[9.24 µM] | i | -3% | -28% | 6.5µM* | ?
Cc1nc(-[n+]2nc(-c3ccncc3)nn2-c2ccccc2)sc1C | 26µM* | ? | nt | 10µM* | nt | ?
Cn1c(=O)c2sccc2n2c(CCC(=O)NCc3ccc(Cl)cc3)nnc12 | nt | ? | nt | nt | nt | i
COc1cc2c(OC(C)=O)c3c(c(-c4ccc5c(c4)OCO5)c2cc1OC)C(=O)OC3 | 2.9µM* | ? | 6% | 2.1µM* | ? | 3.3µM*!
CCOc1ccc(C=NNC(=O)c2cccc3ccccc23)cc1OCC | -1% | 23µM* | -4% | 15% | 9% | i
Cc1ccc(NC(=O)/C=C/c2ccc([N+](=O)[O-])s2)c(C)c1 | 2.6µM* | i | 4.6µM* | 2.3µM* | 1.6µM* | ?
CC(O)C(=O)N/N=C/c1cccc2ccccc12 (centres undefined) | 7% | ? | -13% | 8% | -1% | ?
CCCNC(=O)c1cnn2c(C(F)F)cc(-c3ccccc3)nc12 | nt | i | nt | nt | nt | i
CCOc1ccc(CN2CCN(Cc3ccsc3)C(CCO)C2)cc1CO (centres undefined) | 1% | i | 5% | -2% | 10% | i
CC(=O)c1ccc(NCCC(=O)c2ccccc2)cc1 | 2% | i | -16% | 2% | 9% | i
SMILES | HT1080NT lethal | KB-V1 cytotox | SW480 rerep | HT1080 IDH1KD tx | MCF10A rereplic | KB-3-1 cytotox
COc1ccccc1-c1cnc(C(O)c2ccc(CN3CCCC3)cc2)[nH]1 (centres undefined) | -12% | i | nt | 0% | nt | i
CC(C)c1ccc(OCC(O)CN2CCN(c3ccccc3)CC2)cc1 (centres undefined) | ? | ? | ? | 16µM* | ? | i
CCn1cnc2c(cnn2-c2ccccc2)c1=O | -3% | 10µM* | 4% | 0% | 8% | ?
COC(=O)c1ccccc1NC(=S)NC(=O)C1CCCCC1 | 2% | i | -3% | 6% | 10% | i
CCSC1(SCC)N=C(N)C2(C#N)C(c3ccc(OC)c(OC)c3OC)C12C#N (centres undefined) | ? | ? | ? | ? | 9.2µM* | ?
O=C(NNC(=O)c1ccccc1Br)c1ccc(SCC2CCCO2)c([N+](=O)[O-])c1 (centres undefined) | 15% | 23µM* | 1% | 14% | ? | i
CCc1sc2nc(SCC(=O)Nc3cc(C)on3)n(-c3cccc(OC)c3)c(=O)c2c1C | -24% | 1.6µM* | 15% | -23% | ? | i
Cc1cc(C2=NNC(=Nc3ccccc3)SC2)c(C)n1C | 7% | i | 11% | -2% | 4% | i
CN1CCN(C(=O)CCN2C(=O)S/C(=C/c3ccc(Cl)cc3)C2=O)CC1 | 21% | ? | -5% | 10% | ? | i
O=S(=O)(c1ccc2c(c1)OCCO2)N1CCC(n2nnc3cc(C(F)(F)F)ccc32)CC1 | -22% | ? | 3% | -18% | 19% | i
CC1CC(C)CN(CCCNC(=O)c2ccc(CS(=O)(=O)Cc3ccccc3F)o2)C1 (centres undefined) | -3% | i | 2% | 10% | 3% | i
COc1ccc(NC(=O)C(C)N2c3cccc4cccc(c34)S2(=O)=O)cc1OC (centres undefined) | ? | 5.2µM* | 13µM* | ? | 8.2µM* | 18µM*
O=S(=O)(c1ccc(Cl)cc1Br)N1CCCCC1 | 0% | 18µM* | 0% | -29% | 0% | ?
O=C(NCCc1c[nH]c2ccccc12)/C(=C/c1ccco1)NC(=O)c1ccco1 | 14% | i | -17% | 10% | -1% | i
C[C@@H]1CN([C@@H](C)CO)C(=O)c2cc(NC(=O)Nc3ccc4c(c3)OCO4)ccc2O[C@H]1CN(C)S(=O)(=O)c1cn(C)cn1 | 19% | ? | -4% | 9% | -11% | i
